Measured values taken from PubChem BioAssay (Tox21).
Inconclusive results are not listed. Activity calls are given as the source filed them. The call rests on the fitted dose curve; in most records, active means well fitted curve in the direction sought with a large enough effect in the repeat runs; inconclusive means weak or mixed curves; inactive means no such curve, though single readings can be large; an effect the other way counts as inactive or inconclusive.

Tested on: not listed separately
Test: Caspase-3/7 induction in HepG2 cells by small molecules, qHTS cell viability counter screen (AID 1346981); further: nearly all actives have a fitted effect of over 30% in size
Details: CellTiter-Fluor fluorescence, 17 h; series mostly up to 92.4 µM; activity change, negative = cytotoxicity: at the top concentration
Outline: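 The parent HepG2 line is plated at 2,000 cells per well and rested 5 hr before compound pinning from DMSO stocks. Following a 16-hr treatment at 37 C, a fluorogenic live-cell substrate (CellTiter-Fluor) reports viability after 1 hr.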
On the % scale 0 is the no-effect control and ±100 the full control effect.

| SMILES | activity change, negative = cytotoxicity |
| --- | --- |
| O=C(/C=C/c1ccc(O)c(O)c1)O[C@@H](C(=O)O)[C@@H](OC(=O)/C=C/c1ccc(O)c(O)c1)C(=O)O | -3.1% (inactive) |
| CC(C(=O)O)c1ccc2c(c1)[nH]c1ccc(Cl)cc12 (stereo not given) | 10.2% [at 42.5 µM] (inactive) |
| Cc1cc(C(C)(C)C)cc(C)c1CC1=NCCN1 | -0.552% [at 42.5 µM] (inactive) |

Target: Nuclear receptor subfamily 1 group I member 2 (Homo sapiens) (UniProt O75469)
Test: Human pregnane X receptor (PXR) small molecule agonists, qHTS assay (AID 1346982); further: nearly all actives have a fitted effect of over 35% in size; further: potency means the concentration at half of the fitted maximal effect
Details: PXR-Luc HepG2, CYP3A4 luciferase reporter, 24 h; series mostly up to 92.4 µM; activation: at the top concentration
Outline: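 After plating in 5% charcoal-stripped FBS and a 5 hr rest, PXR-Luc HepG2 cells received compounds in DMSO. Following 24 hr at 37 C, ONE-Glo was added and light output read.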

Sequence of Nuclear receptor subfamily 1 group I member 2 (Homo sapiens) (O75469 whole entry, looked up): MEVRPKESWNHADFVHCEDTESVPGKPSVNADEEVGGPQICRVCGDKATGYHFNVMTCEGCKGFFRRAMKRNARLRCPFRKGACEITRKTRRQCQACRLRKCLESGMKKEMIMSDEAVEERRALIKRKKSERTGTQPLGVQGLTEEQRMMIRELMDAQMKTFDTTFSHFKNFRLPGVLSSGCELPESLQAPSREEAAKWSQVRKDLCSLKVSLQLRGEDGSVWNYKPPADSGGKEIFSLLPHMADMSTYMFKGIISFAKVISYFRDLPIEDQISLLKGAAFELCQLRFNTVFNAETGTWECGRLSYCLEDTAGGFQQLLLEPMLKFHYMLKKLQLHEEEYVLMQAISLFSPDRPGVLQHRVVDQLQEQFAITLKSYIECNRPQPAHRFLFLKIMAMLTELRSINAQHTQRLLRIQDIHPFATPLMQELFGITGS

| SMILES | Potency | activation |
| --- | --- | --- |
| O=c1[nH]c2ccccc2n1CCCN1CCN(C(c2ccccc2)c2ccccc2)CC1 | 4.22 µM (active) |  |
| O=S(=O)(O)c1ccccc1/C=C/c1ccc(-c2ccc(/C=C/c3ccccc3S(=O)(=O)O)cc2)cc1 |  | 5.67% (inactive) |
| CC1(C)[C@@H](O)CC[C@]2(C)[C@H]3C(=O)C=C4[C@@H]5C[C@@](C)(C(=O)O)CC[C@]5(C)CC[C@@]4(C)[C@]3(C)CC[C@@H]12 |  | 15.9% (inactive) |
| O=C1CCc2cc(OCCCCc3nnnn3C3CCCCC3)ccc2N1 | 13.3 µM (active) |  |
| CCC(CC)(CC(=O)Nc1cccc(/C=C/c2nc(C3CCC3)cs2)c1)C(=O)O | 23.7 µM (active) |  |
| Cc1cc(-c2ccc(N=Nc3cc(S(=O)(=O)O)c4ccccc4c3N)c(C)c2)ccc1N=Nc1cc(S(=O)(=O)O)c2ccccc2c1N | 19.4 µM (active) |  |
| CCN1C(=O)c2ccccc2C1Nc1ccc(OCCN2CCCCC2)cc1 (stereo not given) | 1.68 µM (active) |  |
| Cc1ccc(O)c(O)c1 | 59.4 µM (active) |  |
| CCc1oc2ccccc2c1C(=O)c1cc(I)c(O)c(I)c1 |  | 32.6% [at 42.5 µM] (inactive) |
| C=CCn1c(=O)n(CC=C)c(=O)n(CC=C)c1=O |  | -3.19% (inactive) |
| Cc1ccc(O)c(N)c1 | 48.6 µM (active) |  |
| CNC(=O)c1ccccc1Sc1ccc2c(/C=C/c3ccccn3)n[nH]c2c1 | 0.376 µM (active) |  |
| OCCN1CCN(CCCN2c3ccccc3Sc3ccc(C(F)(F)F)cc32)CC1 |  | -22.9% [at 42.5 µM] (inactive) |
| CN1CCCCC1CCN1c2ccccc2Sc2ccc(S(C)=O)cc21 (stereo not given) | 4.73 µM (active) |  |
| C#C[C@]1(OC(C)=O)CC[C@H]2[C@@H]3CCC4=C/C(=N/O)CC[C@@H]4[C@H]3CC[C@@]21CC | 29.8 µM (active) |  |
| CCC(C)n1ncn(-c2ccc(N3CCN(c4ccc(OC[C@H]5CO[C@](Cn6cncn6)(c6ccc(Cl)cc6Cl)O5)cc4)CC3)cc2)c1=O (stereo not given in full) | 2.98 µM (active) |  |
| CCOC(=O)c1ccc(C2CCC(NC[C@H](O)COc3ccc(O)c(NS(C)(=O)=O)c3)CC2)cc1 (stereo not given in full) |  | 11.4% (inactive) |
| Cc1cc(C)c(/C=C2\C(=O)Nc3ccccc32)[nH]1 |  | 12.7% [at 42.5 µM] (inactive) |
| OC12N=C(c3ccccc3)SC1Cc1cc(Cl)ccc12 (stereo not given) | 10.9 µM (active) |  |
| Cc1cc(C(C)(C)C)cc(C)c1CC1=NCCN1 |  | 32.3% [at 42.5 µM] (inactive) |

Target: Nuclear receptor subfamily 1 group I member 2 (Rattus norvegicus) (UniProt Q9R1A7)
Test: Rat pregnane X receptor (rPXR) activation by small molecules, qHTS assay (AID 1346983); further: nearly all actives have a fitted effect of over 20% in size
Details: rPXR luciferase reporter cells, One-Glo luminescence, 24 h; hits give high values
Outline: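 Cell-based rPXR luciferase reporter assay, 2,000 cells per well, rested 5hr at 37 C before compound addition in DMSO, then 24 hr at 37 C. One-Glo reagent was added and luminescence read after 30 min at room temperature.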

Sequence of Nuclear receptor subfamily 1 group I member 2 (Rattus norvegicus) (Q9R1A7 whole entry, looked up): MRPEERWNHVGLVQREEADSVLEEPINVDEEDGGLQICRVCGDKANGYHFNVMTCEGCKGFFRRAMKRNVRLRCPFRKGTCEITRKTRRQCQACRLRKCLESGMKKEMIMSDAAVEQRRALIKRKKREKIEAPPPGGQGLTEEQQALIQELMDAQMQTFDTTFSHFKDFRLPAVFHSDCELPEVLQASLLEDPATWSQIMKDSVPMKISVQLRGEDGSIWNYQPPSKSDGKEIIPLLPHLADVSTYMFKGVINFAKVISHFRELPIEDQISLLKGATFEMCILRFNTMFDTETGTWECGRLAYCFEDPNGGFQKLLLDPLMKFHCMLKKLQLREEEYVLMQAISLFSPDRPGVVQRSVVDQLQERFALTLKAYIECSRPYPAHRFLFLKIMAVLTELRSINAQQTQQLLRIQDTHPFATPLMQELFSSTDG

| SMILES | max activation |
| --- | --- |
| CN1CCC[C@@H]1CCO[C@](C)(c1ccccc1)c1ccc(Cl)cc1 | 6.7% (inactive) |
| C#C[C@]1(OC(C)=O)CC[C@H]2[C@@H]3CCC4=C[C@@H](OC(C)=O)CC[C@@H]4[C@H]3CC[C@@]21C | 3.89% (inactive) |
| Cc1cc(C(C#N)c2ccc(Cl)cc2)c(Cl)cc1NC(=O)c1cc(I)cc(I)c1O (stereo not given) | -15.9% (inactive) |

Target: Nuclear receptor subfamily 1 group I member 2 (Homo sapiens) (UniProt O75469)
Test: CYP3A4 induction through human pregnane X receptor (PXR) by small molecules, qHTS assay (AID 1346984); further: nearly all actives have a fitted effect of over 40% in size; further: potency means the concentration at half of the fitted maximal effect
Details: DPX-2 HepG2 PXR, CYP3A4-luciferin luminescence, 24 h; series mostly up to 46.1 µM; activation: at the top concentration
Outline: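 Human PXR activation is tracked via CYP3A4 promoter-luciferase in DPX-2 (HepG2) cells. Compounds treat cells for 24hr at 37C, and luminescence is read after One-Glo.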

| SMILES | activation | Potency |
| --- | --- | --- |
| CC1(C)[C@@H](O)CC[C@]2(C)[C@H]3C(=O)C=C4[C@@H]5C[C@@](C)(C(=O)O)CC[C@]5(C)CC[C@@]4(C)[C@]3(C)CC[C@@H]12 | -1.29% (inactive) |  |
| CCC(CC)(CC(=O)Nc1cccc(/C=C/c2nc(C3CCC3)cs2)c1)C(=O)O | -7.33% (inactive) |  |
| C#C[C@]1(OC(C)=O)CC[C@H]2[C@@H]3CCC4=C[C@@H](OC(C)=O)CC[C@@H]4[C@H]3CC[C@@]21C | -15.8% (inactive) |  |
| CCc1oc2ccccc2c1C(=O)c1cc(I)c(O)c(I)c1 |  | 25.1 µM (active) |
| CN1CCCCC1CCN1c2ccccc2Sc2ccc(S(C)=O)cc21 (stereo not given) | -10.3% (inactive) |  |
| C#C[C@]1(OC(C)=O)CC[C@H]2[C@@H]3CCC4=C/C(=N/O)CC[C@@H]4[C@H]3CC[C@@]21CC | -17.7% (inactive) |  |
| Cc1cc(C(C#N)c2ccc(Cl)cc2)c(Cl)cc1NC(=O)c1cc(I)cc(I)c1O (stereo not given) | 3.22% (inactive) |  |
| CC(C(=O)O)c1ccc2c(c1)[nH]c1ccc(Cl)cc12 (stereo not given) | -9.73% (inactive) |  |
| COC(=O)C1=C(C)NC(C)=C(C(=O)OCCN2CCN(C(c3ccccc3)c3ccccc3)CC2)C1c1cccc([N+](=O)[O-])c1 (stereo not given) | -26.3% (inactive) |  |
| CCCCN(CCCC)CC(O)c1cc(Cl)cc2c1-c1ccc(Cl)cc1/C2=C/c1ccc(Cl)cc1 (stereo not given) |  | 10 µM (active) |
| Cc1cc(C(C)(C)C)cc(C)c1CC1=NCCN1 | 26.1% [at 20.6 µM] (inactive) |  |

Target: Nuclear receptor subfamily 1 group I member 2 (Homo sapiens) (UniProt O75469)
Test: Human pregnane X receptor (PXR) activation by small molecules, qHTS assay (AID 1346985); further: nearly all actives have a fitted effect of over 40% in size; further: potency means the concentration at half of the fitted maximal effect
Details: DPX-2 HepG2 CYP3A4-luciferase, 24 h; series mostly up to 38.3 µM; activation: at the top concentration
Outline: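 DPX-2 cells (HepG2 co-transfected with a PXR response element and a CYP3A4-promoter luciferase construct) were seeded at 2,000 per well, rested 5 hr at 37C, then exposed to DMSO-dissolved compounds for 24 hr. Activation was read as luciferase luminescence.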

| SMILES | activation | Potency |
| --- | --- | --- |
| CC1(C)[C@@H](O)CC[C@]2(C)[C@H]3C(=O)C=C4[C@@H]5C[C@@](C)(C(=O)O)CC[C@]5(C)CC[C@@]4(C)[C@]3(C)CC[C@@H]12 | -6.36% (inactive) |  |
| CN1CCCCC1CCN1c2ccccc2Sc2ccc(S(C)=O)cc21 (stereo not given) |  | 15.8 µM (active) |
| C#C[C@]1(OC(C)=O)CC[C@H]2[C@@H]3CCC4=C/C(=N/O)CC[C@@H]4[C@H]3CC[C@@]21CC |  | 7.94 µM (active) |
| Cc1cc(C(C#N)c2ccc(Cl)cc2)c(Cl)cc1NC(=O)c1cc(I)cc(I)c1O (stereo not given) | 6.62% (inactive) |  |
| CC(C(=O)O)c1ccc2c(c1)[nH]c1ccc(Cl)cc12 (stereo not given) | 3.89% (inactive) |  |
| COC(=O)C1=C(C)NC(C)=C(C(=O)OCCN2CCN(C(c3ccccc3)c3ccccc3)CC2)C1c1cccc([N+](=O)[O-])c1 (stereo not given) | -5.8% (inactive) |  |
| CCCCN(CCCC)CC(O)c1cc(Cl)cc2c1-c1ccc(Cl)cc1/C2=C/c1ccc(Cl)cc1 (stereo not given) |  | 11.2 µM (active) |
| Cc1cc(C(C)(C)C)cc(C)c1CC1=NCCN1 | 23.6% [at 17.1 µM] (inactive) |  |
